Among the data in ChEMBL document CHEMBL4513216, “Probing the Open Global Health Chemical Diversity Library for Multistage-Active Starting Points for Next-Generation Antimalarials” (ACS Infect Dis, 2020) are INHIBITION values, retold here.

About 8,600 (12%) of roughly 69,000 compounds showed an effect of 50% or more. What follows is part of a selection rich in strong results, with near analogues and random picks from the rest.

This experiment relates to Plasmodium berghei. Nature of the experiment: Screen against P. berghei liver stage (PbLuc), transformed with Luciferase, at 10uM. The experiment is classed as functional, HepG2. Conditions: tested at 10 uM.
On to `CCN(C)S(=O)(=O)N1C[C@H]2CC[C@@H](C1)N(Cc1cscn1)C2=O`, for which the INHIBITION was found to be -23.7%.
To `CN(C)C[C@]12COC[C@H]1CN(C(=O)Cc1ccc3c(c1)OCO3)C2` belongs 23.5%; to `Fc1ccc(NCc2nnsc2Cl)c(OC(F)F)c1`, 47.4%; to `COCC(=O)N1CCCC2(CCN(c3ccccc3)C2=O)C1` (centres undefined), 71.9%.
The same measure for `CN(C)[C@@H]1CN(Cc2cccnc2)C[C@H]1c1cn(C)c2ccccc12`: 23.69%; for `Cc1cc(CC(C)Nc2nc(-c3cccnc3)nc3c2CNC3)[nH]n1` (centres undefined): 47.4%; for `c1ccc2c(c1)CCN(c1ncnc3sc4c(c13)CCNC4)C2`: 38.2%.
The same measure for `CN(CCN1CCN(c2ccccc2)CC1)C(=O)Nc1ccncc1`: 73.2%.
As for `CC(C)(C)C(=O)c1ccsc1NC(=O)CCNC(=O)c1ccco1`, the INHIBITION came out at 75.8%.
To `O=C(O)Cc1cn2cc(C(F)(F)F)ccc2n1` belongs 7.38%; to `N#Cc1ccnc(N2CCN(CC(O)c3ccccc3)CC2)c1` (centres undefined), -76.3%; to `Cc1ncsc1CN1C[C@@H]2COC[C@]2(C(=O)NCC2CC2)C1`, 39.2%.
The same measure for `Cn1cc(C(=O)NCCc2csc(-c3ccccc3)n2)ccc1=O`: -8.92%; for `CCOCC(O)CN1CCN(C(=O)Cc2ccc3c(c2)CCC3)CC1` (centres undefined): 51.5%; for `Cc1ccnc(NCCNC(=O)c2ccccc2NCC(=O)O)c1`: 11.6%.
To `NC(=O)c1cnn2c1NCC(CNCCOc1ccccc1)C2` (centres undefined) belongs -18.43%.
For `CC(c1nccs1)N(C)S(=O)(=O)NCc1ccccc1` (centres undefined), the INHIBITION came to -1.6%.
`COC(=O)c1cc2c(=O)n(C3CCCC3)ccc2nc1C`: the INHIBITION was 46.1%.
To `FC(F)(F)c1n[nH]c2c1CN(CCc1ccccn1)CC2` belongs 50%; to `CN(Cc1ccc(Br)c2cccnc12)S(C)(=O)=O`, -17.85%; to `CN(C)Cc1cc(C2CCN(C(=O)C3CC34CCC4)CC2)nn1C` (centres undefined), 8.53%.
To `CN(C)c1cc(CNC(=O)Nc2ccc(C#N)cc2)ccn1` belongs 22.1%; to `CCN1Cc2cc(F)ccc2N(C(C)=O)CCC1=O`, 23%.
To `O=S(=O)(N1CCCC1)N1CCN(CC2CCCO2)CC1` (centres undefined) belongs 33.4%; to `Cc1ccc(NC(=O)Nc2c[nH]c(=O)[nH]c2=O)c(Cl)c1`, 3.77%.
As for `Cn1cccc1C(=O)N1CC[C@@H]2[C@@H]1CC(=O)N2CCN1CCOCC1`, the INHIBITION is 1.9%.
The same measure for `COCCN1CCOCC12CCN(C(=O)Cc1cccs1)CC2`: 24.9%; for `CCN(C)S(=O)(=O)NCC1(c2ccccc2Br)CC1`: 51%; for `Cc1ccc(OCC2CCCN(Cc3ccc(CO)o3)C2)cc1` (centres undefined): 22.3%.
To `O=C1CCC2(CCCO2)CCN1Cc1noc(C2CCCC2)n1` (centres undefined) belongs 26.7%; to `CCn1ncc(CN2CCCC(C(=O)c3ccc(Cl)cc3)C2)c1C` (centres undefined), 18.5%.
Regarding `O=C(c1cnccn1)N1CCc2ncnc(-c3cccnc3)c2CC1`, the INHIBITION is recorded as 32.7%.
To `Cc1ccnc(NC(=O)c2ccc(F)c(S(=O)(=O)NC3CC3)c2)c1` belongs -25.4%.
To `CCc1ccc(C2COCCN2C(=O)Nc2ccc(C#N)cc2)o1` (centres undefined) belongs 65.3%.
For `COc1ccc(C)cc1CN(C)CC(=O)NC1(C)CCS(=O)(=O)C1` (centres undefined), the INHIBITION is on record as 29.7%.
To `Cc1n[nH]c(C)c1Sc1ccccc1NC(=O)CN1CCCC1` belongs 3.17%; to `CCNc1ncc(C(=O)NC2CCc3ccccc3C2)cn1` (centres undefined), 80.9%; to `Fc1ccccc1C1NCCc2cc3c(cc21)OCCO3` (centres undefined), 2.6%.
To `CC(C)c1noc(CCCC(=O)N2CCN(Cc3ccsc3)CC2)n1` belongs 21.5%; to `O=C1COC2(CCN(S(=O)(=O)C3CC3)CC2)CN1c1ccsc1`, 3.25%; to `CS(=O)(=O)c1ccc(C(=O)NCc2nc3cc(F)ccc3[nH]2)cc1`, 52.2%.
To `COC(=O)CN(C(=O)c1ccc(Cl)cn1)c1cccc(F)c1` belongs 33.1%; to `NC(=O)c1c[nH]nc1NCc1ccc2c(c1)OCO2`, 4.35%.
In the case of `CC(C)C(C(=O)N1CCC2(CC1)CN(C)C(=O)O2)c1ccccc1` (centres undefined), the INHIBITION turned out to be 56.3%.
To `COC(=O)C(CNC(=O)Nc1nncs1)Cc1cccc(C)c1` (centres undefined) belongs 76.8%.
The same measure for `Cn1cccc1C(=O)N1C[C@H]2CN(Cc3cccs3)C[C@H]2C1`: 14.9%; for `CNC1CCC2(CC1)CNC(=O)c1cc(C)ccc1O2` (centres undefined): -16.5%; for `Cc1cc(C)cc(OCC(=O)N2CCC2)c1`: -5.22%.
The same measure for `Cn1cc(CCC(=O)NC(c2ccc(F)cc2)C(F)(F)F)cn1` (centres undefined): -4.52%; for `c1coc(-c2nc(CNC3CCCNC3)no2)c1` (centres undefined): -25.6%; for `NS(=O)(=O)CCNC(=O)c1nnn(-c2ccc(F)cc2)c1C1CC1`: 36.8%.
Consider `CN(C)C(=O)CN1CCO[C@H]2CN(Cc3ccoc3)C[C@H]21`, for which the INHIBITION is 31.2%.
The same measure for `CC[C@@H](c1ccccc1)n1c(CCN)n[nH]c1=O`: 39%.
To `Cc1cnn(CC2CN(Cc3cccc(C(N)=O)c3)CCO2)c1` (centres undefined) belongs 16.9%.
To `CC(C)(C)n1cc(C(=O)N2CCN(Cc3ccccc3F)CC2)cn1` belongs 71.4%; to `Cc1ccc(CN2C[C@H](N(C)Cc3cncnc3)[C@H]3OCCC[C@H]32)o1`, -3.77%; to `Cc1ccc(NCCCNC(=O)C2CC3(CCNCC3)CN2C)nc1` (centres undefined), 37.1%.
With `COc1cccc(C=CCCN2CCN(S(C)(=O)=O)CC2)c1`, the INHIBITION is recorded as -104%.
The same measure for `Cc1ccc2c(c1)SCC(=O)N2CC(=O)N1CCCC1c1cc(C)no1` (centres undefined): -40.6%; for `Cc1noc(C)c1CN1C[C@H](OCC2CCN(C)CC2)[C@H]2COC[C@H]21`: -12.2%; for `Cc1cc(CNCc2c(C)n(CC(C)C)c3ccccc23)[nH]n1`: 27.4%.
To `COc1ccc(CNc2cc3[nH]c(O)nc3cc2C)cc1` belongs 29.1%.
To `NC(=O)c1cc(C2CCCN(C(=O)CCc3ccccn3)C2)n[nH]1` (centres undefined) belongs -19.9%; to `c1ccc2c(c1)CN(c1ncnc3c1CCNC3)CCO2`, 25.9%.
Take `CNc1cc(C2CCCN2C(=O)c2ccc(=O)[nH]n2)ccn1` (centres undefined): the INHIBITION is reported as -7.66%.
The same measure for `Clc1cccnc1OC1CCNCC1`: 28.6%; for `CC(C)(C)CN1CCCC2(CCN(C(=O)c3cn[nH]c3)C2)C1` (centres undefined): 68%.
To `O=C(CCNc1ncccn1)Nc1ccc(Cn2cncn2)cc1` belongs -4.56%; to `COc1cccc(-n2nnc(C(=O)N3CCCCCC3)c2C)c1`, 2.845%.
